According to article PMC5836133, “The intracellular immune receptor Rx1 regulates the DNA-binding activity of a Golden2-like transcription factor”:
Over roughly 16,000 sequences, “e-score” has its median near -0.044; the highest 2% begin near 0.38. This excerpt belongs to a sample that is enriched for the highest values.

Molecular target: T1, GST-NbGlk1(82-244) (Nicotiana benthamiana)
T1 chain: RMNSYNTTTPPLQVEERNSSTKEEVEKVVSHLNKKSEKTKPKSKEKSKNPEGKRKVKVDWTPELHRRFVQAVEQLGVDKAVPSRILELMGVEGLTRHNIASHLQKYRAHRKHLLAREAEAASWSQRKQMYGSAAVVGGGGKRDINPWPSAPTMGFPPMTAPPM
Assay: protein-binding microarray; NbGlk1 is a Golden2-like transcription factor of Nicotiana benthamiana; high values mean tight binding
Settings: protein: recombinant; tags: GST (pTH6838); dsDNA, one strand shown

Sequence	binding signal [E-score]
ACGGATAC	0.2607 ± 0.00125
ATTTCTCC	0.242 ± 0.0333
CAAATCGG	0.252 ± 0.00458
ATATGAAG	0.207 ± 0.0492
AATCAATA	0.274 ± 0.0307
ACAGATCC	0.234 ± 0.05
AAATTATA	0.256 ± 0.00661
AATATCCG	0.426 ± 0.013
AGTATCTG	0.339 ± 0.041
AGAAGATA	0.26 ± 0.0155
ATATCCTC	0.402 ± 0.00645
AGATACCT	0.216 ± 0.0648
ATCCTGGA	0.296 ± 0.0334
ATCTCTCG	0.231 ± 0.0608
AAATCGAG	0.288 ± 0.0697
CAAGATCC	0.33 ± 0.0132
AATTCTCA	0.243 ± 0.0881
ACAATCAG	0.237 ± 0.0723
AAATCCTA	0.417 ± 0.00908
ATAATCAG	0.222 ± 0.0278
ACGAGATA	0.2747 ± 0.00202
AATATAAA	0.254 ± 0.107
CAATCCTA	0.288 ± 0.0058

Sequence	binding signal [E-score]
ATCCCCAT	0.277 ± 0.00736
ATTGCGGG	0.26 ± 0.0952
AGGATTAT	0.31 ± 0.0692
ATATCCCG	0.317 ± 0.0686
ATCATGAT	0.205 ± 0.00494
ATTGTGTA	0.249 ± 0.00712
ATCCTTTG	0.201 ± 0.0717
ATAACGCA	0.2 ± 0.0382
CAGATTCA	0.293 ± 0.0151
ATTCTTTA	0.258 ± 0.0767
CAAATCGA	0.28 ± 0.0483
ATAATCGC	0.207 ± 0.0834
ACTGAATA	0.204 ± 0.00699
AAATCTTC	0.446 ± 0.0208
AAATTTCC	0.305 ± 0.0382
AGATCTTG	0.373 ± 0.0461
AAATCGGG	0.354 ± 0.0193
AAGATTCA	0.205 ± 0.0308
AATCTACA	0.401 ± 0.0303
AATCAGGT	0.32 ± 0.0381
ATCTCACG	0.2 ± 0.0565
ACCAAAGA	0.208 ± 0.134
AAAAGATC	0.301 ± 0.0113

Sequence	binding signal [E-score]
AGGAGATA	0.228 ± 0.0512
CACAATCC	0.366 ± 0.0571
ACCAATAT	0.204 ± 0.0315
AGATCCAG	0.261 ± 0.0749
ATTCTGTG	0.25 ± 0.0953
AAGATCCC	0.333 ± 0.0797
ATTGCCCC	0.205 ± 0.0299
ACAAGAGA	0.277 ± 0.0453
AAGATTGG	0.206 ± 0.0123
ACAATCGA	0.201 ± 0.0349
ATATCGCG	0.415 ± 0.00817
AAATCCAG	0.413 ± 0.0172
ATCGTCAA	0.231 ± 0.0882
AAAGATTT	0.427 ± 0.00822
AAAAATCA	0.336 ± 0.0224
ATCCACCC	0.255 ± 0.0461
ACTGATAC	0.204 ± 0.0454
ATAGGATA	0.247 ± 0.133
AAATATGA	0.226 ± 0.0549
ATTTCCGG	0.295 ± 0.0475
ATATTCAA	0.213 ± 0.11
ATGGATTC	0.425 ± 0.0111
AGATTCCG	0.4631 ± 0.000925

Sequence	binding signal [E-score]
AGATTGTG	0.421 ± 0.0279
ATTGCGCA	0.301 ± 0.0513
ACAGTATA	0.203 ± 0.12
AGAATTTA	0.222 ± 0.00311
ATTACCCC	0.247 ± 0.0858
ACTTGGAT	0.263 ± 0.0442
AGAATTAC	0.23 ± 0.0195
AGGATCTC	0.402 ± 0.0113
ATTGCAAT	0.305 ± 0.0598
AGGATATA	0.211 ± 0.0455
AGAATCGC	0.377 ± 0.00979
AGATTCCA	0.433 ± 0.0111
AAATCGTT	0.248 ± 0.085
AACAGATT	0.426 ± 0.00502
ATACCGCA	0.211 ± 0.101
ATCGTGTA	0.262 ± 0.115
AATTCCCC	0.225 ± 0.0402
AATCGACT	0.263 ± 0.0439
AAATAAAG	0.202 ± 0.0801
ACACAAAT	0.204 ± 0.00827
AGATACCG	0.364 ± 0.0644
ATCTCATA	0.291 ± 0.0411
AATCCGCT	0.388 ± 0.0352

Sequence	binding signal [E-score]
CACAGATA	0.28 ± 0.0657
ATTTCTCA	0.248 ± 0.108
AGCGATCG	0.204 ± 0.00262
ATACTCAT	0.264 ± 0.0418
AATCTGGG	0.428 ± 0.0442
AATATTTG	0.2529 ± 0.00132
ATCTGTTG	0.301 ± 0.07
ATACGTTA	0.277 ± 0.00931
ATGAGATA	0.20921 ± 0.000115
AAAAGAAT	0.267 ± 0.0274
AAGATTTA	0.333 ± 0.0668
AGGCGATC	0.3174 ± 0.0029
ATACAGAT	0.232 ± 0.0349
ATTTGCTC	0.253 ± 0.0795
ATCTTTTA	0.259 ± 0.0767
AGATCTCC	0.441 ± 0.0151
AAATCGAT	0.336 ± 0.0651
ATTATCCG	0.279 ± 0.01
AAAGGAAT	0.27 ± 0.0558
